# Assay results as given in PubChem BioAssay (NCI).
# This is part of a sample that, as a whole, favours compounds with a hit. Of some 83,000 tested, about 20% had one in any assay.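 Activity criterion: percent growth below 10, measured after cells in 96-well plates were exposed to a single compound concentration for 48 hours.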 Values without a mark were called inactive. Active and inactive are the calls of the source.
# Assays:
# Test in all cases: NCI-60 one-dose screen, 48 h (100 = growth as untreated, 0 = no growth, -100 = all killed)
# Details in all cases: 10 µM
# SN12C renal = system: SN12C renal
# UO-31 renal = system: UO-31 renal
# ACHN renal = system: ACHN renal
# CAKI-1 renal = system: CAKI-1 renal
# A498 renal = system: A498 renal
# CCRF-CEM leukemia = system: CCRF-CEM leukemia
# MOLT-4 leukemia = system: MOLT-4 leukemia
# RPMI-8226 leukemia = system: RPMI-8226 leukemia
# OVCAR-8 ovarian = system: OVCAR-8 ovarian
# OVCAR-5 ovarian = system: OVCAR-5 ovarian
# OVCAR-4 ovarian = system: OVCAR-4 ovarian
# SK-OV-3 ovarian = system: SK-OV-3 ovarian
# IGROV1 ovarian = system: IGROV1 ovarian
# OVCAR-3 ovarian = system: OVCAR-3 ovarian
# HS 578T breast = system: HS 578T breast
# NCI/ADR-RES ovarian = system: NCI/ADR-RES ovarian
# T-47D breast = system: T-47D breast
# SR leukemia = system: SR leukemia
SMILES,growth (SN12C renal),growth (UO-31 renal),growth (ACHN renal),growth (CAKI-1 renal),growth (A498 renal),growth (CCRF-CEM leukemia),growth (MOLT-4 leukemia),growth (RPMI-8226 leukemia),growth (OVCAR-8 ovarian),growth (OVCAR-5 ovarian) [%],growth (OVCAR-4 ovarian),growth (SK-OV-3 ovarian),growth (IGROV1 ovarian) [%],growth (OVCAR-3 ovarian),growth (HS 578T breast),growth (NCI/ADR-RES ovarian) [%],growth (T-47D breast),growth (SR leukemia)
COc1ccc(Nc2cc(C)nc(NCCCNc3ccnc4cc(Cl)ccc34)n2)cc1,1.94% (active),-73.5% (active),-93% (active),-69.6% (active),-0.29% (active),-21.9% (active),-35.1% (active),-58.8% (active),-8.6% (active),18.3,4% (active),-25.3% (active),29.7,-82.1% (active),-53.9% (active),29,-94.7% (active),
CC/C(=C(/c1ccc(OCCN(C)C)cc1)c1ccc(OC(=O)CCC(=O)c2c(C)[nH]c(/C=C3\N=C(c4ccc[nH]4)C=C3OC)c2C)cc1)c1ccccc1,35.9%,5.9% (active),30.4%,18.8%,50.3%,6.12% (active),3.77% (active),-22.3% (active),22.8%,65.3,37.4%,63.5%,27.6,33%,8.4% (active),20.7,22.7%,-21% (active)
c1ccc(CNc2ncnc3scc(-c4cccs4)c23)nc1,63%,47.7%,54.7%,58%,27.6%,63.7%,50.5%,40.9%,63.1%,99,41.2%,85.1%,63.6,52.8%,79.7%,58.8,47.3%,61.5%
O=C(Nc1ccc(CO)cc1)c1ccccc1Nc1ccnc(C(F)(F)F)c1,95.6%,81.5%,103%,95.8%,95.7%,89.7%,98.4%,89%,98.3%,104,98.2%,101%,101,110%,93.7%,102,86.9%,82.9%
COc1ccc(-n2c(SCc3cc(OC)c(OC)c(OC)c3)nc3ccc(C)cc3c2=O)cc1,82.2%,47.2%,66.7%,54.2%,38%,,56%,,84.2%,,67.2%,73.8%,62,59.9%,77.7%,45.8,67.8%,23%
COc1cc(-c2cc(/C=C/C(=O)c3ccc4c(c3)OCO4)[nH]n2)cc(OC)c1OC,63.9%,38.7%,84.6%,59.7%,73.7%,0.141% (active),52.7%,-11.6% (active),76.6%,,76.6%,99.2%,98.5,77.7%,86.6%,78.5,40%,-15.1% (active)
CC(=O)c1nc2ccccc2n1CCNC(N)=O,89.6%,78.8%,91.3%,105%,78.8%,68.3%,77.2%,32%,85.1%,97.5,93.1%,91.5%,88.9,82.7%,68.9%,101,67.8%,43.5%
CC/C(=C(/c1ccc(OCCN(C)C)cc1)c1ccc(OC(=O)CCCCC(=O)c2c(C)[nH]c(/C=C3\N=C(c4ccc[nH]4)C=C3OC)c2C)cc1)c1ccccc1,62.3%,45.4%,67.1%,47.6%,75.7%,9.97% (active),26.7%,25.4%,72.5%,91.3,55%,81.4%,85.4,80.1%,33.8%,71.7,25.2%,45.3%
COc1cc(-c2cc(/C=C/C(=O)c3ccc(Cl)c(Cl)c3)[nH]n2)cc(OC)c1OC,64.3%,54.1%,81.5%,82.9%,70.6%,,54.4%,-20.3% (active),77.8%,81.9,77.4%,97.3%,108,86.5%,90.1%,75.1,37%,-6.68% (active)
CCOC(=O)C(CSC(c1ccccc1)(c1ccccc1)c1ccccc1)NC(=O)C(CSC(c1ccccc1)(c1ccccc1)c1ccccc1)NC(c1ccccc1)(c1ccccc1)c1ccccc1 (stereo not drawn),110%,94.8%,104%,87%,91.3%,100%,110%,105%,95.6%,,105%,109%,115,119%,,109,108%,
C=C1c2c(C)nn(-c3ccc(OC)cc3)c2N(C)C23C[C@@H]1C1(C)c4c(C)nn(-c5ccc(OC)cc5)c4N(C)C(C)(C[C@H]12)C3 (stereo partly drawn),23.8%,16.2%,33.8%,2.18% (active),40.2%,21.7%,14.9%,4.67% (active),31.8%,61.7,28.1%,60.2%,70.8,24%,67.4%,35,13.4%,3.27% (active)
COc1cc(-c2cc(/C=C/C(=O)c3ccc(F)c(F)c3)[nH]n2)cc(OC)c1OC,39.2%,61.2%,36.8%,6.42% (active),60.9%,33.3%,41%,22.6%,58.1%,76,40.1%,90%,73.1,49.6%,61.3%,63.5,53.6%,44.3%
COc1cc(NC(=O)CCSc2nc3ccc(Cl)cc3c(=O)n2Cc2ccccc2)cc(OC)c1OC,80%,74.1%,45.9%,63.7%,33.5%,78.1%,60.6%,42.5%,73.9%,88.8,61.5%,82%,101,93.4%,40.3%,84.3,64.2%,66.5%
Fc1cc(C(F)(F)F)ccc1-c1cncnc1NC1CCCCCC1,89.7%,79.9%,91.5%,85.5%,49.6%,91.2%,98.1%,76.1%,87.1%,106,85.3%,101%,96.8,109%,102%,91.4,91.8%,118%
